# Sampled rows, rich in hits. Any-hit rate of the full collection: about 6.8%.
# NADH enzymes: blocks coupling enzymes of NAD/NADH assays; coupled PK/LDH NADH assays, four targets; AID 774; IC50, µM (series often up to 10 µM), for inactives: at the top dose inhibition; 0.02% of 65,000 active;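 active = single-dose screening hits from any of four coupled enzyme assays that gave an IC50 when retested across doses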;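 note: the DPM-DC format reads NADH fluorescence rather than 340 nm absorbance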
# A340 absorber: compound absorbs light at 340 nm. compound absorbance at 340 nm, fold over control. 65,000 tested, under 10 active. fold change at 10 µM;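 active = at 10 µM dose, initial 340 nm absorbance at least 2 fold that of control wells; inactive = change under 2 fold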;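 note: initial absorbance extrapolated from kinetic A340 decline of NADH oxidation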
# Spn PMK inh: inhibitors of Streptococcus pneumoniae phosphomevalonate kinase. purified PMK, PK/LDH-coupled NADH absorbance 340 nm. inhibition, % at 10 µM. 0.49% of 65,000 active. AID 539;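 active = top-ranked compounds by inhibition in the single 10 µM screen, taking a fixed number of the strongest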;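 note: 0% = full reaction with DMSO carrier and 100% = background rate without enzyme reaction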
# MK inhibit: blocks S. pneumoniae mevalonate kinase; inhibition, % at 10 µM; purified MK, PK/LDH-coupled NADH absorbance 340 nm; 0.48% of 65,000 active; AID 555;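 active = ranked among the strongest by inhibition in the single 10 µM screen, a fixed top-ranked set picked for dose follow-up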
# Autofluor 339: intrinsic fluorescence of library compounds, ex339/em460 – biochemical, MLSMR library, data from DPM-DC assay, artefact control, profiling panel | compound autofluorescence, ex339/em460 nm, NADH buffer; active compounds read high; 1 = no-compound wells, NADH background | fluorescence fold increase at 10 µM | 5.5% of 65,000 active | AID 709;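 active = at 10 µM, mean starting fluorescence two-fold or more over control wells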;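 note: signal is the first read of a kinetic run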
# DPM-DC inhibit: S. pneumoniae DPM-DC inhibition. AID 556. calls only at 10 µM. 0.49% of 65,000 active. purified DPM-DC, PK/LDH coupled NADH fluorescence;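 active = the 320 compounds with the highest percent inhibition in the single-dose primary screen, excluding strongly autofluorescent ones, cut at about 32% in these data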;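 note: kinetic rate of NADH fluorescence loss reporting ADP formed by the decarboxylase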
# * hit, by the source's call; i = inactive; . = no result given; + = active, no number.
SMILES,NADH enzymes,A340 absorber,Spn PMK inh,MK inhibit,Autofluor 339,DPM-DC inhibit
COc1cccc(CNC(=O)c2ccccc2N)c1,6.0%,1.03,5.0,7.0,3.9*,.
COc1ccc(C(=O)CCC(=O)N2CCN(c3ccc(N4CCOCC4)nn3)CC2)cc1,2.0%,1.04,0.0,4.0,2.15*,.
O=C1OC(Nc2ccc(F)cc2F)c2ccccc21 (centres undefined),6.0%,1.01,15.0,2.0,1.03,i
Cc1nc2cc(-c3cccc(F)c3)nn2c(N2CCOCC2)c1C,9.0%,1.04,23.0,0.0,1.28,i
Cc1cc(N2CCN(c3ccccc3F)CC2)nc2cc(O)ccc12,5.0%,1.11,7.0,7.0,3.15*,i
c1ccc(-c2nn3c(Cn4cnc5ccccc54)nnc3s2)cc1,7.0%,1.06,1.0,12.0,1.09,i
CCOc1ccccc1-c1nc2c([nH]1)c(=O)n(C)c(=O)n2C,8.0%,1.11,9.0,0.0,2.93*,i
Cc1ccc(C2C3=C(CC(C)(C)CC3=O)Nc3[nH]c(=S)[nH]c(=O)c32)cc1 (centres undefined),12.0%,1.06,18.0,13.0,1.13,i
CN(C)C(=O)COc1ccc2ccc(=O)oc2c1,6.0%,1.05,4.0,7.0,2.16*,.
COc1ccc(C(CC(=O)O)NC(=O)c2ccco2)cc1OC (centres undefined),5.0%,1.02,5.0,11.0,1.06,i
N#Cc1nc(-c2cccs2)oc1NCc1ccccc1,2.0%,1.1,4.0,0.0,2.38*,.
CC(C)n1c(SC2C(=O)CC(C)(C)CC2=O)nc2c1c(=O)n(C)c(=O)n2C,5.0%,1.05,8.0,6.0,1.09,i
Cc1ccc(-c2cc(-c3ccc(Cl)cc3)c(C#N)c(N)n2)o1,7.0%,1,0.0,13.0,3.83*,.
Cc1cc(=O)oc2ccc(OCC(=O)N3CCC(C)CC3)cc12,7.0%,1,6.0,7.0,1.75,+
COCc1nnc(NC(=O)c2ccc(NC(=O)C(C)C)cc2)s1,7.0%,1.03,14.0,7.0,1.06,i
O=C(NCC1COc2ccccc2O1)c1c[nH]c2ccc(S(=O)(=O)N3CCOCC3)cc2c1=O (centres undefined),2.0%,1.06,2.0,2.0,2.83*,i
CCc1ccc(-c2nc(CS(=O)CC(=O)NCc3cccnc3)c(C)o2)cc1 (centres undefined),4.0%,1,11.0,0.0,1.16,i
Cc1cc2n(n1)C(c1ccc(O)cc1)Nc1ccccc1-2 (centres undefined),9.0%,1,8.0,0.0,2.92*,i
O=C(C1CCCN(S(=O)(=O)c2ccc(Cl)cc2)C1)N(Cc1cccs1)C1CC1 (centres undefined),2.0%,1.04,3.0,3.0,1.08,i
O=c1nc2n(c3sc4c(c13)CCC4)Cc1ccccc1-2,9.0%,1.06,11.0,7.0,2.25*,.
Cn1c(-c2ccc(CN3CCCCC3)o2)nc2ccccc21,3.0%,1.1,2.0,0.0,2.15*,i
CCOC(=O)C1=C(N)OC2=C(C(=O)CCC2)C1c1ccc(C)s1 (centres undefined),15.0%,1.03,37.0*,1.0,1.06,i
CCNc1nc(NC(C)C)nc(Nn2cnnc2)n1,1.0%,1.03,3.0,0.0,1.09,i
Fc1ccccc1N1CCN(c2ncnc3[nH]ncc23)CC1,7.0%,0.96,14.0,6.0,1.03,i
COc1ccc(-c2cc(C(=O)OCC(=O)N3CCCC3)c3ccccc3n2)cc1,17.0%,1.03,19.0,0.0,2.9*,i
SMILES,NADH enzymes,A340 absorber,Spn PMK inh,MK inhibit,Autofluor 339,DPM-DC inhibit
CC(=O)c1ccc(-c2nc3ccccc3n2C)o1,3.0%,1.08,3.0,10.0,2.96*,.
c1nc(NCC2CCCO2)c2[nH]cnc2n1 (centres undefined),6.0%,0.99,13.0,6.0,1.05,i
Cn1c(NC(=O)c2cccs2)c(-c2cccs2)c(=O)c2ccccc21,6.0%,1.08,7.0,11.0,1.11,i
CCCOc1cccc(C(=O)N(Cc2cccs2)C2CCS(=O)(=O)C2)c1 (centres undefined),2.0%,1.01,3.0,2.0,1.05,i
Cc1ccc(CNc2oc(-c3cccs3)nc2C#N)cc1,5.0%,1.05,5.0,5.0,3.65*,.
CCOC(=O)c1[nH]c(C)c(C(=O)NC2CCN(C(=O)OCC)CC2)c1C,5.0%,1.01,15.0,0.0,1.08,i
CC1CCCN(c2nc3c(c(=O)n(C)c(=O)n3C)n2Cc2ccccc2)C1 (centres undefined),4.0%,1.06,0.0,12.0,1.09,i
COc1ccc(N2CCCn3c2nc2c3c(=O)n(CCc3ccccc3)c(=O)n2C)cc1,5.0%,1.03,10.0,6.0,1.15,i
Cc1c(C)c2ccc(OCC(=O)N(C)C)c(C)c2oc1=O,13.0%,1.19,11.0,15.0,3.68*,.
Cc1cc(C)n2nc3nc(N4CCCCC4)nc(-c4ccco4)c3c2n1,10.0%,1.04,20.0,0.0,2.14*,+
CC12CCC(C(=O)NCc3ccc4c(c3)OCO4)(OC1=O)C2(C)C (centres undefined),2.0%,1.07,0.0,5.0,1.13,i
COc1ccccc1-n1c(N)c(C(=O)NCC2CCCO2)c2nc3ccccc3nc21 (centres undefined),11.0%,0.89,15.0,7.0,2.36*,.
COC(=O)c1[nH]c2ccc(F)cc2c1NC(=O)C1=COCCO1,9.0%,1.03,9.0,12.0,1.39,i
COc1ccccc1NC(=O)c1nc[nH]c1C(=O)Nc1ccccc1OC,8.0%,1.03,14.0,7.0,2.33*,i
COc1ccc(-c2ccc(-c3nnc(-c4cc(OC)ccc4OC)o3)cc2)cc1,13.0%,1.07,18.0,7.0,3.69*,.
Cc1ccc2[nH]c(=O)c(CN(CCCN3CCOCC3)C(=O)NC3CCCCC3)cc2c1,3.0%,1.02,5.0,5.0,1.59,i
CS(=O)(=O)N(CC(=O)NCCC1=CCCCC1)C1CCCCC1,6.0%,1,13.0,6.0,1.03,i
COC(=O)c1ccc2c(c1)N(C)CCS2,3.0%,1.05,4.0,1.0,2.09*,.
O=C(NCc1ccc(F)cc1)c1cnc2sccn2c1=O,5.0%,1.12,2.0,8.0,2.15*,.
O=C(NCc1cccnc1)c1ccc2c(=O)n(CCCN3CCCC3=O)c(=S)[nH]c2c1,24.0%,1.07,13.0,6.0,0.47,+
O=C(Nc1ccccc1)N(CCCN1CCOCC1)Cc1cc2cc3c(cc2[nH]c1=O)OCCO3,5.0%,1.04,13.0,12.0,2.5*,.
Cc1nn2c3c(cnc2c1-c1ccccc1)C(=O)CCC3,3.0%,1.12,3.0,7.0,1.12,i
Cc1cccc(Cc2c(C)nc3c(C(=O)NCc4ccco4)cnn3c2C)c1,7.0%,1.04,13.0,1.0,3.85*,i
CC1(C)CC(=O)C2=C(C1)N(CCN1CCOCC1)C1=C(C(=O)CC(C)(C)C1)C2c1ccc(Cl)cc1,2.0%,0.99,2.0,2.0,4.95*,.
CCOC(=O)CNC(=O)c1sc2nc(C)cc(C)c2c1N,13.0%,1.08,16.0,10.0,3.87*,.
